Test results as given in PubChem BioAssay AID1159580 (chemical genetic matrix, 2015).
Out of some 5,500 compounds screened, about 2,000 (36%) were called active. Another 18% or so got no clear call; they are omitted. The list shows a part of the results. Values without a mark were called inactive. No stated cut-off is given here; in the data, active means normalized growth mostly below about 0.91 (no sharp cut-off); inconclusive means no clear call, values can overlap the other calls; inactive means mostly above about 0.92.

Assay: chemical genetic growth profiling, strain panel (AID 1159580);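 further: tested at 20 µM; growth read once vehicle control cultures reached saturation at 30 °C; 1 = growth at the plate median or of vehicle wells; lower values mean less growth of the strain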
Settings: growth OD

C#C[C@]1(O)CCC2C3CCc4cc(O)ccc4C3CC[C@@]21C (stereo partly drawn)
normalized growth (S. cerevisiae deletion strains, locus YJR043C, strain POL32, active compounds read low): 0.927 | normalized growth (S. cerevisiae deletion strains, locus YJR066W, strain TOR1, active compounds read low): 0.81 (active) | normalized growth (S. cerevisiae deletion strains, locus YKL009W, strain mrt4, active compounds read low): 0.827 (active) | normalized growth (S. cerevisiae deletion strains, locus YKL068W, active compounds read low): 1.03 | normalized growth (S. cerevisiae deletion strains, locus YKL085W, strain MDH1 (second series), active compounds read low): 1.01 | normalized growth (S. cerevisiae deletion strains, locus YKL085W, strain MDH1, active compounds read low): 1.01 | normalized growth (S. cerevisiae deletion strains, locus YKL160W, strain elf1, active compounds read low): 0.996 | normalized growth (S. cerevisiae deletion strains, locus YKR001C, strain vps1, active compounds read low): 0.959 | normalized growth (S. cerevisiae deletion strains, locus YKR026C, strain gcn3, active compounds read low): 1.05 | normalized growth (S. cerevisiae deletion strains, locus YKR091W, strain srl3, active compounds read low): 1.02 | normalized growth (S. cerevisiae deletion strains, locus YLL001W, strain dnm1, active compounds read low): 1.05 | normalized growth (S. cerevisiae deletion strains, locus YLL026W, active compounds read low): 1.01 | normalized growth (S. cerevisiae deletion strains, locus YLL041C, strain sdh2, active compounds read low): 1.03 | normalized growth (S. cerevisiae deletion strains, locus YLR027C, strain aat2, active compounds read low): 0.938 | normalized growth (S. cerevisiae deletion strains, locus YLR039C, strain RIC1, active compounds read low): 0.766 | normalized growth (S. cerevisiae deletion strains, locus YLR058C, strain SHM2, active compounds read low): 0.995 | normalized growth (S. cerevisiae deletion strains, locus YLR102C, strain apc9, active compounds read low): 1.03 | normalized growth (S. cerevisiae deletion strains, locus YLR113W, strain HOG1, active compounds read low): 1.05 | normalized growth (S. cerevisiae deletion strains, locus YLR221C, strain rsa3, active compounds read low): 0.965 | normalized growth (S. cerevisiae deletion strains, locus YLR258W, strain gsy2, active compounds read low): 0.982 | normalized growth (S. cerevisiae deletion strains, locus YLR262C, strain YPT6 (second series), active compounds read low): 0.735 (active) | normalized growth (S. cerevisiae deletion strains, locus YLR262C, strain YPT6, active compounds read low): 0.683 | normalized growth (S. cerevisiae deletion strains, locus YLR268W, strain sec22, active compounds read low): 0.91 | normalized growth (S. cerevisiae deletion strains, locus YLR320W, strain mms22, active compounds read low): 0.898 | normalized growth (S. cerevisiae deletion strains, locus YLR330W, strain CHS5, active compounds read low): 1.01 | normalized growth (S. cerevisiae deletion strains, locus YLR342W, strain FKS1 (second series), active compounds read low): 0.724 (active) | normalized growth (S. cerevisiae deletion strains, locus YLR342W, strain FKS1, active compounds read low): 0.983 | normalized growth (S. cerevisiae deletion strains, locus YLR357W, strain rsc2, active compounds read low): 1.1 | normalized growth (S. cerevisiae deletion strains, locus YLR370C, strain arc18, active compounds read low): 1.03 | normalized growth (S. cerevisiae deletion strains, locus YLR371W, strain rom2, active compounds read low): 1.03 | normalized growth (S. cerevisiae deletion strains, locus YLR384C, strain iki3, active compounds read low): 1.04 | normalized growth (S. cerevisiae deletion strains, locus YLR418C, strain cdc73, active compounds read low): 0.791 (active) | normalized growth (S. cerevisiae deletion strains, locus YML016C, strain PPZ1, active compounds read low): 1.03 | normalized growth (S. cerevisiae deletion strains, locus YML032C, strain rad52, active compounds read low): 0.913 | normalized growth (S. cerevisiae deletion strains, locus YML120C, strain ndi1, active compounds read low): 0.985 | normalized growth (S. cerevisiae deletion strains, locus YML124C, strain tub3, active compounds read low): 1.03 | normalized growth (S. cerevisiae deletion strains, locus YMR058W, strain fet3, active compounds read low): 0.947 | normalized growth (S. cerevisiae deletion strains, locus YMR078C, strain ctf18, active compounds read low): 1.02 | normalized growth (S. cerevisiae deletion strains, locus YMR125W, strain sto1, active compounds read low): 1.13 [resistant] (active) | normalized growth (S. cerevisiae deletion strains, locus YMR129W, active compounds read low): 1.02 | normalized growth (S. cerevisiae deletion strains, locus YMR205C, strain PFK2, active compounds read low): 0.995 | normalized growth (S. cerevisiae deletion strains, locus YMR223W, strain ubp8, active compounds read low): 0.948 | normalized growth (S. cerevisiae deletion strains, locus YMR231W, strain pep5, active compounds read low): 1.02 | normalized growth (S. cerevisiae deletion strains, locus YMR307W, strain GAS1, active compounds read low): 0.681 | normalized growth (S. cerevisiae deletion strains, locus YNL067W, strain RPL9B, active compounds read low): 0.9 | normalized growth (S. cerevisiae deletion strains, locus YNL071W, strain lat1, active compounds read low): 0.97 | normalized growth (S. cerevisiae deletion strains, locus YNL183C, strain NPR1, active compounds read low): 0.91 | normalized growth (S. cerevisiae deletion strains, locus YNL209W, strain ssb2, active compounds read low): 1.02 | normalized growth (S. cerevisiae deletion strains, locus YNL233W, strain BNI4, active compounds read low): 0.928 | normalized growth (S. cerevisiae deletion strains, locus YNL248C, strain rpa49, active compounds read low): 0.955 | normalized growth (S. cerevisiae deletion strains, locus YNL250W, strain rad50, active compounds read low): 0.989 | normalized growth (S. cerevisiae deletion strains, locus YNL271C, strain bni1, active compounds read low): 0.968 | normalized growth (S. cerevisiae deletion strains, locus YNL298W, strain CLA4, active compounds read low): 0.909 | normalized growth (S. cerevisiae deletion strains, locus YNL307C, strain MCK1, active compounds read low): 0.813 (active) | normalized growth (S. cerevisiae deletion strains, locus YNL322C, strain KRE1 (second series), active compounds read low): 1.03 | normalized growth (S. cerevisiae deletion strains, locus YNL322C, strain KRE1, active compounds read low): 1.01 | normalized growth (S. cerevisiae deletion strains, locus YNR049C, strain mso1, active compounds read low): 1.04 | normalized growth (S. cerevisiae deletion strains, locus YNR052C, strain pop2, active compounds read low): 0.965 | normalized growth (S. cerevisiae deletion strains, locus YOL006C, strain TOP1, active compounds read low): 0.726 | normalized growth (S. cerevisiae deletion strains, locus YOL012C, strain htz1): 2.07 | normalized growth (S. cerevisiae deletion strains, locus YOL147C, strain pex11, active compounds read low): 1.02 | normalized growth (S. cerevisiae deletion strains, locus YOR001W, strain rrp6, active compounds read low): 0.939 | normalized growth (S. cerevisiae deletion strains, locus YOR061W, strain CKA2, active compounds read low): 1.01 | normalized growth (S. cerevisiae deletion strains, locus YOR069W, strain VPS5, active compounds read low): 1.02 | normalized growth (S. cerevisiae deletion strains, locus YOR070C, strain gyp1, active compounds read low): 0.987 | normalized growth (S. cerevisiae deletion strains, locus YOR080W, strain dia2, active compounds read low): 1.01 | normalized growth (S. cerevisiae deletion strains, locus YOR083W, strain WHI5, active compounds read low): 0.974 | normalized growth (S. cerevisiae deletion strains, locus YOR106W, strain vam3, active compounds read low): 0.938 | normalized growth (S. cerevisiae deletion strains, locus YOR136W, strain idh2, active compounds read low): 1.01 | normalized growth (S. cerevisiae deletion strains, locus YOR144C, strain elg1, active compounds read low): 0.998 | normalized growth (S. cerevisiae deletion strains, locus YOR184W, strain ser1, active compounds read low): 0.624 (active) | normalized growth (S. cerevisiae deletion strains, locus YOR231W, strain MKK1, active compounds read low): 0.95 | normalized growth (S. cerevisiae deletion strains, locus YOR265W, strain rbl2, active compounds read low): 1.03 | normalized growth (S. cerevisiae deletion strains, locus YOR270C, strain vph1, active compounds read low): 0.905 | normalized growth (S. cerevisiae deletion strains, locus YOR290C, strain snf2, active compounds read low): 0.908 | normalized growth (S. cerevisiae deletion strains, locus YOR316C, strain cot1, active compounds read low): 1.04 | normalized growth (S. cerevisiae deletion strains, locus YPL051W, strain arl3, active compounds read low): 0.91 (active) | normalized growth (S. cerevisiae deletion strains, locus YPL078C, strain atp4, active compounds read low): 0.915 | normalized growth (S. cerevisiae deletion strains, locus YPL106C, strain sse1, active compounds read low): 1.14 | normalized growth (S. cerevisiae deletion strains, locus YPL240C, strain hsp82, active compounds read low): 1.02 | normalized growth (S. cerevisiae deletion strains, locus YPL241C, strain CIN2, active compounds read low): 1.03 | normalized growth (S. cerevisiae deletion strains, locus YPL256C, strain CLN2, active compounds read low): 1.03 | normalized growth (S. cerevisiae deletion strains, locus YPR119W, strain clb2, active compounds read low): 1.04 | normalized growth (S. cerevisiae deletion strains, locus YPR141C, strain kar3, active compounds read low): 1.04 | normalized growth (S. cerevisiae deletion strains, locus YPR163C, strain tif3, active compounds read low): 0.934 | normalized growth (S. cerevisiae deletion strains, locus YPR167C, strain met16, active compounds read low): 1.01 | normalized growth (S. cerevisiae deletion strains, strain wtn01, active compounds read low): 0.906 | normalized growth (S. cerevisiae strains, strain wild type, active compounds read low): 0.999
